BAZ2B inh: qHTS Assay for Inhibitors of BAZ2B | 360,000 tested, 4.4% active | AlphaScreen BAZ2B-H3K14Ac peptide displacement | Bromodomain adjacent to zinc finger domain protein 2B (Homo sapiens), Q9UIF8 | Potency, µM (highest dose often 114 µM), without a hit: at the top dose activity change, negative = inhibition, actives largely listed as inhibitors; note: % is set by controls: 0 for no effect and ±100 for the full control effect; nearly all actives have a fitted effect of over 60% in size
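AlphaScreen displacement of biotin-H3(5-23)K14Ac peptide (50 nM final) from BAZ2B (50 nM final) in PBS pH 7.4, 0.01% Tween-20; complex preformed 30 min RT, then compounds (top 110 uM) 30 min RT, beads 20 min dark.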
G9a block: qHTS Assay for Inhibitors of Histone Lysine Methyltransferase G9a. G9a H3K9 monomethylation, AlphaScreen, 2 h. Potency, µM (doses to about 102 µM), inactives show at the highest dose activity, negative = inhibition, usual class: inhibitors. 350,000 tested, 8.8% active. AID 504332, 2011; note: % is set by controls: 0 for no effect and ±100 for the full control effect; nearly all actives have a fitted effect of over 75% in size
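Enzyme 20 nM + cpd, 15 min RT; add b-H3K9 pep 500 nM / SAM 20 uM; 2 h RT; anti-H3K9me1 Ab 0.5 ug/mL + SA donor / anti-rabbit acceptor beads 20 ug/mL each, 10 min; AlphaScreen read.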
Sfp PPTase inh: qHTS Assay for Inhibitors of Bacillus subtilis Sfp phosphopantetheinyl transferase (PPTase). 310,000 tested, 3.5% active. Potency, µM, for the others: largest response in the series, negative = inhibition, hits mostly inhibitors. 4'-phosphopantetheinyl transferase ffp (Bacillus subtilis), Q9F4F7. Biochemical Sfp PPTase activity, qHTS;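 note: the enzyme is Sfp with the accession as filed and its product quenches rhodamine fluorescence; 0% = enzyme reaction without inhibitor and -100% = no enzyme wells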
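Buffer: 50 mM Hepes-Na pH 7.6, 10 mM MgCl2, 0.01% Nonidet P-40, 0.01% BSA. Enzyme 15 nM, pre-exposed to compound 15 min; substrates then added and fluorescence change tracked over 30 min.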
JMJD2A Tudor: qHTS Assay for Inhibitors of JMJD2A-Tudor Domain; Lysine-specific demethylase 4A (Homo sapiens), O75164; AlphaScreen JMJD2A-Tudor / H3K4me3 peptide binding; Potency, µM (doses to about 114 µM), for the others: at the top dose activity change, negative = inhibition, usual class: inhibitors; 390,000 tested, 4.4% active; note: % is set by controls: 0 for no effect and ±100 for the full control effect; nearly all actives have a fitted effect of over 50% in size
Target sequence (O75164 whole entry, looked up, the tested form may be a part): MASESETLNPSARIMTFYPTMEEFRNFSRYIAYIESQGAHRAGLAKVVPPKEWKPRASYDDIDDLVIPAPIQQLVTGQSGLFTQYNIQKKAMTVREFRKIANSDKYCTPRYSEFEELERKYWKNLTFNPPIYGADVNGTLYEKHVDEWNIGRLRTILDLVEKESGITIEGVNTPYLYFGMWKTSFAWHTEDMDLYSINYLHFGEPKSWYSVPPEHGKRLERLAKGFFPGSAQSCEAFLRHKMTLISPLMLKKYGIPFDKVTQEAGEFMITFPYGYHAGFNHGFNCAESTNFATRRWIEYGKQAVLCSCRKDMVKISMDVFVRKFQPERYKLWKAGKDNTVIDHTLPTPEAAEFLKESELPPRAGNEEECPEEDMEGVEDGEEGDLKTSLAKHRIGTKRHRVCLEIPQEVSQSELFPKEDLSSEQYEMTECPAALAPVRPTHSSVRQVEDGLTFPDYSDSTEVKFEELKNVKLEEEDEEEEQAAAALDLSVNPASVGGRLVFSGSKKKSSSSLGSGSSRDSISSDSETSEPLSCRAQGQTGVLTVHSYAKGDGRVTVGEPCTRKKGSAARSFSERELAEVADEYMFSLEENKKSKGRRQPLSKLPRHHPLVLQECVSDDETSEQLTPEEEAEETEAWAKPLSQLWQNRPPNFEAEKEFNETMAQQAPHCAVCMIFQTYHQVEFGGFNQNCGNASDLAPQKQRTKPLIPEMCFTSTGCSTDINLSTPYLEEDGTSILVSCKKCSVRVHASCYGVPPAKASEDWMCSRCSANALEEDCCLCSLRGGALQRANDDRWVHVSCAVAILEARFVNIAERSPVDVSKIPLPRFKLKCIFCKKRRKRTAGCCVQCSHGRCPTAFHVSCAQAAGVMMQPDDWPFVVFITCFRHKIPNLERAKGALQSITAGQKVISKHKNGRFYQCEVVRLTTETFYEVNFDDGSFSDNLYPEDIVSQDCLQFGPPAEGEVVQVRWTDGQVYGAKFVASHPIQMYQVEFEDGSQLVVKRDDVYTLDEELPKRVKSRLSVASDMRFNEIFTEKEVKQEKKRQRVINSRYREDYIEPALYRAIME
HP1b binding inh: HTS for Inhibitors of HP1-beta Chromodomain Interactions with Methylated Histone Tails | AlphaScreen HP1-beta / biotin-H3K9me3 peptide binding | 390,000 tested, 0.56% active | Potency, µM (doses to about 114 µM), for inactives: at the highest dose activity change, negative = inhibition, most hits filed as inhibitors; note: nearly all actives have a fitted effect of over 70% in size
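Compound inhibition of the preformed complex between 50 nM HP1-beta and 50 nM biotinylated H3K9me3 peptide was read by AlphaScreen. Buffer was PBS pH 7.4 with 0.01% Tween-20. Incubations ran 30 min at room temperature, with 10 ug/mL donor/acceptor beads.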
ALOX12 inh: Primary qHTS assay for inhibitors of human arachidonate 12S-lipoxygenase (ALOX12): Round 2. purified 12hLO, xylenol orange hydroperoxide absorbance. 580,000 tested, 1.1% active. Potency, µM (doses to about 108 µM), for the others: at the top dose activity change, negative = inhibition, usual class: inhibitors; note: % is set by controls: 0 for no effect and ±100 for the full control effect
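Purified human 12hLO (150 nM final) in 25 mM Hepes, 0.01% Triton X-100, pH 7.0 was preincubated 15 min at room temperature with compound. Then 40 uM arachidonic acid was added, 30 min. Hydroperoxide was read by Fe-XO absorbance ratio 573/405 nm.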
The depositor's hits bear a star; ? = inconclusive; . = no result shown; [ ] = another dose, or the depositor's remark. Shown are actives, neighbours in structure and some others; about 8.7% of the full set was active somewhere. Calls come from the whole dose curve; as a rule, active = well fitted curve in the direction sought with a large enough effect; inconclusive = small, poorly fitted or top-dose-only effect, or another doubt; inactive = no such curve, though single readings can be large; an effect the other way counts as inactive or inconclusive. Potency is the fitted concentration of half-maximal effect.

SMILES | BAZ2B inh | G9a block | Sfp PPTase inh | JMJD2A Tudor | HP1b binding inh | ALOX12 inh
CC(=O)N1CCCc2cc(S(=O)(=O)NCc3cccs3)ccc21 | . | . | . | . | . | 31%
O=C(NCC1CCCCC1)c1ccc(=O)[nH]c1 | -3% | 45µM* | 11% | -3% | 0% | 3%
O=C(O)/C=C/C(=O)Nc1ccc(Oc2ccccc2)cc1 | -23% | . | 15% | -12% | 24% | ?
CN(C)c1ccc(C(=O)/C=C/c2ccc(C#N)cc2)cc1 | . | . | . | . | . | -27%
Cc1ccc(C(=O)N/N=C/c2ccc(N3CCOCC3)cc2)c(C)c1 | -10% | 2% | 7% | 1% | 30% | 1%
c1ccc(COc2ccccc2CNC2CCCC2)cc1 | -10% | -16% | -4% | -18% | 19% | 3%
CC1CCN(CCCNC(=O)CN2C(=O)CSc3ccc(S(=O)(=O)N4CCOCC4)cc32)CC1 | 2% | -13% | 16% | -8% | 7% | 7%
Cc1cc(-c2n[nH]c(=S)n2/N=C/c2ccc(Cl)c([N+](=O)[O-])c2)n[nH]1 | ? | 1.4µM* | ? | 40µM* | -24% | 40µM*
COc1cccc(C2C(C(=O)c3sc(C)nc3C)=C(O)C(=O)N2CCN2CCOCC2)c1 (stereo not drawn) | -5% | 50µM* | -17% | ? | 23% | ?
CNC(=O)c1[nH]cnc1C(=O)Nc1ccccn1 | 56µM* | . | 0% | ? | -2% | 9%
COc1ccc(S(=O)(=O)Oc2c(OC)cc(C(=S)N3CCOCC3)cc2OC)cc1 | -23% | 22µM* | 28µM* | -29% | -19% | ?
CN(c1ccccc1)c1ccc(/C=C(/CCC(=O)O)c2nc3ccccc3s2)cc1[N+](=O)[O-] | . | . | . | 22µM* | ? | ?
C=CCNCCCOc1ccc(Cl)cc1Br | -34% | ? | -7% | 10µM* | 4% | ?
COc1ccc(-n2c(CNC(=O)c3cccs3)n[nH]c2=S)cc1 | -4% | 20µM* | 1% | 22µM* | 5% | ?
C=CCc1ccccc1OCC(O)CN1CCOCC1 (stereo not drawn) | . | . | . | -15% | 45% | 40µM*
COc1ccc(N2C(=O)C(Cl)=C(NCc3ccccc3)C2=O)cc1 | -35% | 45µM* | -4% | -24%[11.4 µM] | 21% | ?
CCOC(=O)/C(C(=O)Nc1ccccc1Cl)=C1/NC(C)(C)Cc2ccccc21 | -34% | ? | -5% | -18% | -1% | 7%
Cc1nc(S/C(=C/c2ccc(-c3ccc(C(=O)O)cc3)o2)C(=O)O)n[nH]1 | 10µM* | 11µM* | 14µM* | 20µM* | ? | -19%
COc1cccc(-c2nc(-c3c[nH]c(C(=O)N4CCCC4)c3)cs2)c1 | . | . | . | . | . | 6%
N=C1/C(=C\c2coc3ccccc3c2=O)C(=O)N=C2SC=CN12 | ? | -13%[59 µM] | -27% | -5% | 30% | 20µM*
C(=N\N1CCN(C2c3ccccc3-c3ccccc32)CC1)/c1ccccn1 | 20µM* | 48%[0.501 µM] | -22% | 18µM* | ? | -5%
CC(=O)c1c(C)[nH]c2ccccc12 | . | . | . | . | . | 0%
CC(=O)C1=C(C)NC(SCC(=O)c2cc(Cl)ccc2Cl)=C(C#N)C1c1ccco1 (stereo not drawn) | 2% | 32µM* | 35µM* | ? | -3% | ?
CC(CCc1ccccc1)NC(=O)CN1CCN(c2ccc(O)cc2)CC1 (stereo not drawn) | ? | 7.9µM* | 10µM* | 45µM* | 89µM* | ?
CN(C)CCNC(=O)C1CCCN(c2nc(Cl)nc3nc[nH]c23)C1 (stereo not drawn) | . | . | . | . | . | -1%
SMILES | BAZ2B inh | G9a block | Sfp PPTase inh | JMJD2A Tudor | HP1b binding inh | ALOX12 inh
Cc1cc2[nH]c(=S)[nH]c2cc1C | -7% | 1.8µM* | 35µM* | ? | 40µM* | ?
Nc1nc(NC(=O)c2ccccc2)nn1-c1ccccc1 | ? | 15% | -8% | -9% | 61% | -3%
O=c1c2ccccc2cnn1Cc1n[nH]c(=S)n1-c1ccc(Cl)cc1Cl | 3% | ? | 10% | . | . | .
CSc1ccc(-c2sc(Nc3cccc4ccccc34)n[n+]2-c2ccccc2)cc1 | 18µM* | . | 50µM* | 79µM* | 13% | ?
O=C(CNC(=O)[C@@H]1Cc2ccccc2CN1)NCc1ccco1 | -12%[57.1 µM] | 71µM* | 1% | -17% | 48% | 14%
Cc1nc(NS(=O)(=O)c2ccccc2)sc1C(=O)NN | ? | 0%[12.7 µM] | -17% | -13% | 35% | 0%
Cc1oc(-c2ccccc2)cc1C(=O)Nc1ccc2ccccc2c1 | -28% | -48%[0.501 µM] | 89µM* | 4% | 44% | ?
O=C(NCCc1ccc(Cl)cc1)C1CCc2nnc(C3CCN([S+](=O)([O-])c4ccccc4)CC3)n21 (stereo not drawn) | . | . | . | . | . | -15%[6.33 µM]
CCOc1cc(/C=N/n2c(C)nnc2C)ccc1O | -1% | -2% | 20% | -5% | 37% | 4%
CNC(=S)N/N=C/c1cc(Br)cc(Br)c1O | 3.2µM* | -7% | -4% | 32µM* | ? | ?
C=CCn1c(CCNC(=O)c2cccs2)nnc1SCC(=O)c1ccc(Br)cc1 | 0% | 45µM* | 1% | -20% | 28% | -30%
CC(SC(=S)N1CCOCC1)C(=O)O (stereo not drawn) | 25µM* | -1%[12.7 µM] | 5% | -21% | 15% | 1%
Cc1cc(C)cc(NC(=O)C(=O)NCCc2c[nH]c3ccccc23)c1 | -18% | ? | 20% | ? | -6% | 5%
Cc1ccc(Oc2nc3ccccn3c(=O)c2/C=C(\C#N)c2nc3ccccc3s2)c(C)c1 | -2% | 2.5µM* | . | 2% | 55% | 4µM*
O=C(NN=C1CCCCCC1)c1ccncc1 | -12% | . | 4% | -17% | 63% | 498%
CCc1ccc2nc(NC(=O)C3CSC4(C)CCC(=O)N34)sc2c1 (stereo not drawn) | -34% | 28µM* | . | -12% | 22% | -9%
